# Data from publication PMC7862700, “An all-to-all approach to the identification of sequence-specific readers for epigenetic DNA modifications on cytosine”.
# Key:
# Test in all cases: DAPPL (digital affinity profiling via proximity ligation, sequencing); 10 mM Tris-HCl pH 7.5, 50 mM NaCl, 1 mM DTT, 4% glycerol, room temperature, 30 min; GST-TFs on glutathione beads, 16-mer random dsDNA library, 0.1% formaldehyde crosslink after washing; high values mean tight binding
# FLI1 = biological target: T1, FLI1 (Homo sapiens, UniProt Q01543 1-452); conditions: protein: recombinant; tags: N-terminal GST; dsDNA, one strand shown
# T1 sequence: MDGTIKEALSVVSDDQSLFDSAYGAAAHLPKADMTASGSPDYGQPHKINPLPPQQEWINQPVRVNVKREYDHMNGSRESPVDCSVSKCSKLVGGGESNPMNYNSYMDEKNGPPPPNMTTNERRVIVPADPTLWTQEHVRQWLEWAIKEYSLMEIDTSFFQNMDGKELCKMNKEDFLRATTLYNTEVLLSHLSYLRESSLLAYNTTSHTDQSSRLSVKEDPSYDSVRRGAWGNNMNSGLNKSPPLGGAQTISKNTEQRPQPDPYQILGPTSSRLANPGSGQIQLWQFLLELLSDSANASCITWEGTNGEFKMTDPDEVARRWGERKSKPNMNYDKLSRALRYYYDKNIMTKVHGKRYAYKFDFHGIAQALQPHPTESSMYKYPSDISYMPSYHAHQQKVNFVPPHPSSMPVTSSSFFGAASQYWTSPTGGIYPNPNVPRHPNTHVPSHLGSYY
# Procedure, shortened: (§1)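 Sequencing on an Illumina NextSeq500 followed washing, crosslinking with 0.1% formaldehyde, proximity ligation (BsaI/T4 ligase, 1 h, 37 °C) and PCR amplification of pools that had been incubated for 30 min at room temperature with 200 nmole of a random double-stranded 16-mer DNA library in Tris/NaCl/DTT/glycerol buffer. Each pool held DNA-barcoded human transcription factors, expressed in yeast as GST fusions and captured on glutathione beads, plus a tag-only sample. Binding signal is a hexamer's read frequency for a factor divided by its frequency in the tag-only sample.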
# ELK1 = biological target: T2, ELK1 (Homo sapiens, UniProt P19419 1-428); conditions: protein: recombinant; tags: N-terminal GST; dsDNA, one strand shown
# T2 sequence: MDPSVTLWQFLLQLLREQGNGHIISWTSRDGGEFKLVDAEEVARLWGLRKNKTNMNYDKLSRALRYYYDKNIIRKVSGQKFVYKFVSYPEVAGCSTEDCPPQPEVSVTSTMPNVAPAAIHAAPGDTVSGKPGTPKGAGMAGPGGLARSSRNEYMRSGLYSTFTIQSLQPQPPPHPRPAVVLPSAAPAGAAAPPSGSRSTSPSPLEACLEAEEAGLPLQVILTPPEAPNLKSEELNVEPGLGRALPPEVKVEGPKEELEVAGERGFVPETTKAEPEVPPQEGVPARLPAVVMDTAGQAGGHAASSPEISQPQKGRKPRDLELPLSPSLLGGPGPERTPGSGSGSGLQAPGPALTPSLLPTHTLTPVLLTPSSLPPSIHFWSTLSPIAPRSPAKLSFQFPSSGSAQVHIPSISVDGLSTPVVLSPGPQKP
# Procedure, shortened: as §1
# GABPA = biological target: T3, GABPA (Homo sapiens, UniProt Q06546 1-454); conditions: protein: recombinant; tags: N-terminal GST; dsDNA, one strand shown
# T3 sequence: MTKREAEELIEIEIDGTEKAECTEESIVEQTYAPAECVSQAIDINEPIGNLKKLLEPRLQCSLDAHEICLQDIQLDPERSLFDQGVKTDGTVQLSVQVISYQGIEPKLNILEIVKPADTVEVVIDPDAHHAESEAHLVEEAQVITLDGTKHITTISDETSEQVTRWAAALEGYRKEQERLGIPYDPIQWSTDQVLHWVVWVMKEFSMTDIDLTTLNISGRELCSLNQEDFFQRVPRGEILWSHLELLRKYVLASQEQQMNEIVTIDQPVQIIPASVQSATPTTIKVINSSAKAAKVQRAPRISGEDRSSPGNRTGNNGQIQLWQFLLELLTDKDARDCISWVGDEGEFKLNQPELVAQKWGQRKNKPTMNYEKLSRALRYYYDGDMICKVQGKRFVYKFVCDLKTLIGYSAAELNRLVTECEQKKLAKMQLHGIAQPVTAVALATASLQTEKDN
# Procedure, shortened: as §1
# ERG = biological target: T4, ERG (Homo sapiens, UniProt P11308 1-479); conditions: protein: recombinant; tags: N-terminal GST; dsDNA, one strand shown
# T4 sequence: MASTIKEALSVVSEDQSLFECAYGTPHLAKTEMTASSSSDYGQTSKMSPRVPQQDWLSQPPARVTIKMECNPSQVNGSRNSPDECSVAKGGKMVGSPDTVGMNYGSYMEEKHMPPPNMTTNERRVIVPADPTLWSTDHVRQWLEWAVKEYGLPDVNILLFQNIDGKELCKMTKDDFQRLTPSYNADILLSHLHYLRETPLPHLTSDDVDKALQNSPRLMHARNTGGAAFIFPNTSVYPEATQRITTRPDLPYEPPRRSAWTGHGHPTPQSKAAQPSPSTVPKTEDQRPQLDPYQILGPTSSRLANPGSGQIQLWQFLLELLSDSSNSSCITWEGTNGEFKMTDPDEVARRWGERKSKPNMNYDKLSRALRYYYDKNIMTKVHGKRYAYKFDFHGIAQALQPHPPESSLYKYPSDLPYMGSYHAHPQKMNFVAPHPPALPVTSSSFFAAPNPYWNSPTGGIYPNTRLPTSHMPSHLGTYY
# Procedure, shortened: as §1
# ELF1 = ELF1 (Homo sapiens, UniProt P32519 1-619); conditions: protein: recombinant; tags: N-terminal GST; dsDNA, one strand shown
# Procedure, shortened: as §1
# EHF = biological target: T5, EHF (Homo sapiens, UniProt Q9NZC4 1-300); conditions: protein: recombinant; tags: N-terminal GST; dsDNA, one strand shown
# T5 sequence: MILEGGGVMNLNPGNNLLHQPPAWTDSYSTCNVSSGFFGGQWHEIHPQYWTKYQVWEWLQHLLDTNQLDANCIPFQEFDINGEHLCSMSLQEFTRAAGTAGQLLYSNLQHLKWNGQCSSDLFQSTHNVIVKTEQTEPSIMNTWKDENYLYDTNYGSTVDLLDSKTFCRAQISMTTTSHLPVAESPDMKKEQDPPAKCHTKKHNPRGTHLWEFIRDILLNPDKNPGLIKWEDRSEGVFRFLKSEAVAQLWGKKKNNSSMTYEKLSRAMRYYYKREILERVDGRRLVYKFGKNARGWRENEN
# Procedure, shortened: as §1
# SPI1 = SPI1 (Homo sapiens, UniProt P17947 1-270); conditions: protein: recombinant; tags: N-terminal GST; dsDNA, one strand shown
# Procedure, shortened: as §1
# SPIB = SPIB (Homo sapiens, UniProt Q01892 1-262); conditions: protein: recombinant; tags: N-terminal GST; dsDNA, one strand shown
# Procedure, shortened: as §1
# ELK3 = biological target: T6, ELK3 (Homo sapiens, UniProt P41970 1-407); conditions: protein: recombinant; tags: N-terminal GST; dsDNA, one strand shown
# T6 sequence: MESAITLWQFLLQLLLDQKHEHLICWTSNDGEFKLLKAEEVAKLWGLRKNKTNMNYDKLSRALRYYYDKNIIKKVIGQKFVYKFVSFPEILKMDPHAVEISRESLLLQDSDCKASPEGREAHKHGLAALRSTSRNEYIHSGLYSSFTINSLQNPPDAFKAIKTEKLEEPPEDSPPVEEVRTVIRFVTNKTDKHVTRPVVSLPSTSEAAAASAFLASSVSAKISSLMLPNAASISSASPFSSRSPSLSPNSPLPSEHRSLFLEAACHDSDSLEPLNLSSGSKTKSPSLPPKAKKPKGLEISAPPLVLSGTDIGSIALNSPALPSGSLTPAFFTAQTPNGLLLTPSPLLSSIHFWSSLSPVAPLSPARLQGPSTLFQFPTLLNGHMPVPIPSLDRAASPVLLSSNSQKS
# Procedure, shortened: as §1
# FEV = biological target: T7, FEV (Homo sapiens, UniProt Q99581 1-238); conditions: protein: recombinant; tags: N-terminal GST; dsDNA, one strand shown
# T7 sequence: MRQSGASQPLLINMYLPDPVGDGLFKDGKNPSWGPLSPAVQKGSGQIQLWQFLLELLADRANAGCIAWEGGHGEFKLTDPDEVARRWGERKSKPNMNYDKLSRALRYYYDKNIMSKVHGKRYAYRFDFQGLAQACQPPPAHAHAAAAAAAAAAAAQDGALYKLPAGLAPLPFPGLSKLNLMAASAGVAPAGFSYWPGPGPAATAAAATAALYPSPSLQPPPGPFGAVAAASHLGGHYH
# Procedure, shortened: as §1
# ETV5 = ETV5 (Homo sapiens, UniProt P41161 1-510); conditions: protein: recombinant; tags: N-terminal GST; dsDNA, one strand shown
# Procedure, shortened: as §1
# HSF1 = HSF1 (Homo sapiens, UniProt Q00613 1-529); conditions: protein: recombinant; tags: N-terminal GST; chain copies: 3; dsDNA, one strand shown
# Procedure, shortened: as §1
# SPIC = biological target: T8, SPIC (Homo sapiens, UniProt Q8N5J4 1-248); conditions: protein: recombinant; tags: N-terminal GST; dsDNA, one strand shown
# T8 sequence: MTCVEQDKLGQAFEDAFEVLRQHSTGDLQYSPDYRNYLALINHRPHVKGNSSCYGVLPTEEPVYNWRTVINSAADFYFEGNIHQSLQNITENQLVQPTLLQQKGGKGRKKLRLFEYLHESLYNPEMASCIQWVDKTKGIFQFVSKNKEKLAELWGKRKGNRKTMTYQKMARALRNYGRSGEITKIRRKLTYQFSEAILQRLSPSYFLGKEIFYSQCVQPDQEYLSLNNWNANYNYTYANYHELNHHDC
# Procedure, shortened: as §1
# ELF4 = ELF4 (Homo sapiens, UniProt Q99607 1-663); conditions: protein: recombinant; tags: N-terminal GST; dsDNA, one strand shown
# Procedure, shortened: as §1
# ELK4 = biological target: T9, ELK4 (Homo sapiens, UniProt P28324-2 1-405); conditions: protein: recombinant; tags: N-terminal GST; dsDNA, one strand shown
# T9 sequence: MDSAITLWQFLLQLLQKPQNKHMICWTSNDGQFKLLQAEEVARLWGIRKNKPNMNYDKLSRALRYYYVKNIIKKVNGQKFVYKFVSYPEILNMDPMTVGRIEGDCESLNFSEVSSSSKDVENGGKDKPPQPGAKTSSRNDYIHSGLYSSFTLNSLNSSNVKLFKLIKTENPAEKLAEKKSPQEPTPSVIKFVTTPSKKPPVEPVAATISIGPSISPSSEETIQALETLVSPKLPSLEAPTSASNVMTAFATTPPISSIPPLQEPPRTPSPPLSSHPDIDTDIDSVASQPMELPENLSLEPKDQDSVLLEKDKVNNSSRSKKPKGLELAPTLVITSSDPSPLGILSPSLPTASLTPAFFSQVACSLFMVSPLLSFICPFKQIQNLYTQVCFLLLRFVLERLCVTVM
# Procedure, shortened: as §1
# ETV2 = biological target: T10, ETV2 (Homo sapiens, UniProt O00321 1-342); conditions: protein: recombinant; tags: N-terminal GST; dsDNA, one strand shown
# T10 sequence: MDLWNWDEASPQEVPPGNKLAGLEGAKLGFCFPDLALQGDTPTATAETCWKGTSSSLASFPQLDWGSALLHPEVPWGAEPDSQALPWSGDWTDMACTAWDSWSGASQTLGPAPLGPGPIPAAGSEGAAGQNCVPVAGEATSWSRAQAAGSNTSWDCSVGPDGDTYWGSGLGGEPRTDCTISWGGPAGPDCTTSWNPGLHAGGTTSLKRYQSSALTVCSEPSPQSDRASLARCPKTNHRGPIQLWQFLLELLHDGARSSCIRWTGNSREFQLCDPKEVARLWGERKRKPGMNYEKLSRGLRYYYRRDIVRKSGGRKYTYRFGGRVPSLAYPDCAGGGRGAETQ
# Procedure, shortened: as §1
# ELF3 = biological target: T11, ELF3 (Homo sapiens, UniProt P78545 1-371); conditions: protein: recombinant; tags: N-terminal GST; dsDNA, one strand shown
# T11 sequence: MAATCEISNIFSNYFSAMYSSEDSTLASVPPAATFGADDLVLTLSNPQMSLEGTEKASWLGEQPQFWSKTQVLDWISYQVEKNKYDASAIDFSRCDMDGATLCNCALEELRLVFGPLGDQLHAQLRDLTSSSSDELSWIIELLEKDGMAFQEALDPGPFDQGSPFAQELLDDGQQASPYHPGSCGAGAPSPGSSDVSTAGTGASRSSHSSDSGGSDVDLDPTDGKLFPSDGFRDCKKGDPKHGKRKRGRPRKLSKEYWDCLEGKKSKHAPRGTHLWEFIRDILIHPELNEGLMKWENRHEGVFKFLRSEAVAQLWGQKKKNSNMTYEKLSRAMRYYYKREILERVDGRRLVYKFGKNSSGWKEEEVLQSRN
# Procedure, shortened: as §1
# CRX = CRX (Homo sapiens, UniProt O43186 1-299); conditions: protein: recombinant; tags: N-terminal GST; dsDNA, one strand shown
# Procedure, shortened: as §1
# ETV1 = ETV1 (Homo sapiens, UniProt P50549 1-477); conditions: protein: recombinant; tags: N-terminal GST; dsDNA, one strand shown
# Procedure, shortened: as §1
# Sequence of CRX (O43186 whole entry): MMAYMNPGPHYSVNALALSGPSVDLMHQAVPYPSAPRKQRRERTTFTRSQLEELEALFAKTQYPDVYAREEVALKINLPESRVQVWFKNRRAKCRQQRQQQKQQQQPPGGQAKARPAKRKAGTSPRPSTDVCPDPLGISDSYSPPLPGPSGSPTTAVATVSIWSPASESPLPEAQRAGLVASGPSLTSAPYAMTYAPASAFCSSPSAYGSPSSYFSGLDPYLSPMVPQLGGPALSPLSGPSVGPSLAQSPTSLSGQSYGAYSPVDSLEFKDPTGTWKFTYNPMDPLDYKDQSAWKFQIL
# Sequence of ELF1 (P32519 whole entry): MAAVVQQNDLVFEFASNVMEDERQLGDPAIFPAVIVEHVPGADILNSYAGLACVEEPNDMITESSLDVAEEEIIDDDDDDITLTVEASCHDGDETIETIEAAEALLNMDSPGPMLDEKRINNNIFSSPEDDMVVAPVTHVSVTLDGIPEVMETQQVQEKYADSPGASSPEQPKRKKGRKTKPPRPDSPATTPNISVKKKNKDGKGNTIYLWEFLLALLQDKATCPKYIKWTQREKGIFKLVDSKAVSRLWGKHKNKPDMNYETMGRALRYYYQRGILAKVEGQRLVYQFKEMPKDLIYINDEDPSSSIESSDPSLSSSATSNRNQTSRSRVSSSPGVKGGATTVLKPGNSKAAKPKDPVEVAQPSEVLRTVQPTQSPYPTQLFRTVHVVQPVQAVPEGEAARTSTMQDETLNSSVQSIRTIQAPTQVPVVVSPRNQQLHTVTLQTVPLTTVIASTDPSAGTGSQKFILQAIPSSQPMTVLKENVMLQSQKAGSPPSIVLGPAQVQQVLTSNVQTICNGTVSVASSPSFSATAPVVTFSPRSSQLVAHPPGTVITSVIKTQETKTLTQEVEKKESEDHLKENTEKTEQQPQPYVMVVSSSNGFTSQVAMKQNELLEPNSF
# Sequence of ELF4 (Q99607 whole entry): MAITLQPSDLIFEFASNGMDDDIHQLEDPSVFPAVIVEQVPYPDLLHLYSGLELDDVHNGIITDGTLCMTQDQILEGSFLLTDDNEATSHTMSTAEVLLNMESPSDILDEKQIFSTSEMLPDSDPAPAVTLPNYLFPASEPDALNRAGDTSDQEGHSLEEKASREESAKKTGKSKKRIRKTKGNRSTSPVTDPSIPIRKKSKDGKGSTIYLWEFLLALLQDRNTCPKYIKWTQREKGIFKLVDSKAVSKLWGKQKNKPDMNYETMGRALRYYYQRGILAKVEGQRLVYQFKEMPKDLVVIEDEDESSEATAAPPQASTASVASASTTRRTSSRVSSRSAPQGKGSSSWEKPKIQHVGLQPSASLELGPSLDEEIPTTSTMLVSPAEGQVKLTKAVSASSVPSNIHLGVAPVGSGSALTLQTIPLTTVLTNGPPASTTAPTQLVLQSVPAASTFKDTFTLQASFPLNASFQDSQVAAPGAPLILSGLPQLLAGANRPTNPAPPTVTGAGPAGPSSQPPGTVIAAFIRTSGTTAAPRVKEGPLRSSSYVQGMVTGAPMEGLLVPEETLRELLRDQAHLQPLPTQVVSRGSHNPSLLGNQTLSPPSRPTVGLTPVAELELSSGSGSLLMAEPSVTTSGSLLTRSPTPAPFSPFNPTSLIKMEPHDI
# Sequence of ETV5 (P41161 whole entry): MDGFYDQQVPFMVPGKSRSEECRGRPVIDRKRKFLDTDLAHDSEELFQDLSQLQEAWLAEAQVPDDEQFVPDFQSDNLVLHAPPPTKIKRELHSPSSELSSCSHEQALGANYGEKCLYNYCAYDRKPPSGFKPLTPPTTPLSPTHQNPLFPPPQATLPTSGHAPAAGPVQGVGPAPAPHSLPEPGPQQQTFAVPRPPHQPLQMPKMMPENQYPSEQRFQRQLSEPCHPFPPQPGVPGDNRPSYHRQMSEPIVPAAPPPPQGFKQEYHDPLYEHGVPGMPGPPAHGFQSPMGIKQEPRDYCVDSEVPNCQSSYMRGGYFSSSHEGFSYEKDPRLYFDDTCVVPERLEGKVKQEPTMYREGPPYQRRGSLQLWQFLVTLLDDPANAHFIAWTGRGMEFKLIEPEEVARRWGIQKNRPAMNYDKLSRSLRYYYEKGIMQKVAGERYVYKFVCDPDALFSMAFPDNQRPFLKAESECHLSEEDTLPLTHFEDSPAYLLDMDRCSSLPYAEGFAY
# Sequence of ETV1 (P50549 whole entry): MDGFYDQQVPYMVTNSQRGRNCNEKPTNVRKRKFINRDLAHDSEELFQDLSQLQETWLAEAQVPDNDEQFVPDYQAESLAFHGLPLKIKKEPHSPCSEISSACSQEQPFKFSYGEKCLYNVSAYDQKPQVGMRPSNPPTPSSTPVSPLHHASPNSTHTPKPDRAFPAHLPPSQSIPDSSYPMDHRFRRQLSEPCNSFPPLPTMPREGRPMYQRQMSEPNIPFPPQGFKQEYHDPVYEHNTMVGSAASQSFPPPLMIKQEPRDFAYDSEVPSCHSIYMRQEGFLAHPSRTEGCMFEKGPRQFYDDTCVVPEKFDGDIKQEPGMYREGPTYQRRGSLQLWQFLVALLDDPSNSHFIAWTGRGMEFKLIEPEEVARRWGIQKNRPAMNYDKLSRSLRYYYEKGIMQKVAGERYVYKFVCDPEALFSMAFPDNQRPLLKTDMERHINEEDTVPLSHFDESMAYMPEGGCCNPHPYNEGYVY
# Sequence of HSF1 (Q00613 whole entry): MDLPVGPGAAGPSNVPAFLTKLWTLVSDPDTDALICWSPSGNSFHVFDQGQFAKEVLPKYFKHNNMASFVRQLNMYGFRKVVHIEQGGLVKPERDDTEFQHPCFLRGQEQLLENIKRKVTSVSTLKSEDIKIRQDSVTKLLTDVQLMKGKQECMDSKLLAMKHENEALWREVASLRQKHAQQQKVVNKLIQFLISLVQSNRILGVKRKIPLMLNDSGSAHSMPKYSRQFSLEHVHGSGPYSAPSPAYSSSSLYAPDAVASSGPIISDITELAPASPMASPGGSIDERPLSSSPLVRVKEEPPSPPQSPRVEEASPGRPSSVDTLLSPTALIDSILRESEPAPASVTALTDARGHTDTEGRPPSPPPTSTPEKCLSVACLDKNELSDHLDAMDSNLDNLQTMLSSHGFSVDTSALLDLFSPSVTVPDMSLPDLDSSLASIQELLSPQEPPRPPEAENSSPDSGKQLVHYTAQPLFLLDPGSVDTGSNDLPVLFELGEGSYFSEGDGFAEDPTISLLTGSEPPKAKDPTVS
# Sequence of SPIB (Q01892 whole entry): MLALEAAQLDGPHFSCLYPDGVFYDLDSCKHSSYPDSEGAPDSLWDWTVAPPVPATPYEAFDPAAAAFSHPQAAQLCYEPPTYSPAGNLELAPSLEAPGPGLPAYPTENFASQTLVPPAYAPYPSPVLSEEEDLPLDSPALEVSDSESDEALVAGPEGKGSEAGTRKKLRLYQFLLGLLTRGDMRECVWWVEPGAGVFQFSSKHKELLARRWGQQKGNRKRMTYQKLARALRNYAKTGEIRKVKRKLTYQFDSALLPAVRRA
sequence,measurement,setting,value
TTCGAC,binding signal,FLI1,"1.52 fold enrichment (6-mer frequency, TF over GST control)"
same,binding signal,ELK1,"1.51 fold enrichment (6-mer frequency, TF over GST control)"
same,binding signal,GABPA,"1.49 fold enrichment (6-mer frequency, TF over GST control)"
same,binding signal,ERG,"1.43 fold enrichment (6-mer frequency, TF over GST control)"
same,binding signal,ELF1,"1.49 fold enrichment (6-mer frequency, TF over GST control)"
same,binding signal,EHF,"1.41 fold enrichment (6-mer frequency, TF over GST control)"
same,binding signal,SPI1,"1.3 fold enrichment (6-mer frequency, TF over GST control)"
same,binding signal,SPIB,"1.45 fold enrichment (6-mer frequency, TF over GST control)"
same,binding signal,ELK3,"1.39 fold enrichment (6-mer frequency, TF over GST control)"
same,binding signal,FEV,"1.5 fold enrichment (6-mer frequency, TF over GST control)"
same,binding signal,ETV5,"1.46 fold enrichment (6-mer frequency, TF over GST control)"
same,binding signal,HSF1,"1.75 fold enrichment (6-mer frequency, TF over GST control)"
same,binding signal,SPIC,"1.35 fold enrichment (6-mer frequency, TF over GST control)"
same,binding signal,ELF4,"1.63 fold enrichment (6-mer frequency, TF over GST control)"
same,binding signal,ELK4,"1.43 fold enrichment (6-mer frequency, TF over GST control)"
same,binding signal,ETV2,"1.35 fold enrichment (6-mer frequency, TF over GST control)"
same,binding signal,ELF3,"1.46 fold enrichment (6-mer frequency, TF over GST control)"
same,binding signal,CRX,"1.44 fold enrichment (6-mer frequency, TF over GST control)"
same,binding signal,ETV1,"1.44 fold enrichment (6-mer frequency, TF over GST control)"
